Inconclusive results are not listed. A number with no mark means an inactive call. Activity calls are given as the source filed them. Calls follow the shape of the dose curve; as a rule, active = well fitted inhibition curve with a large enough effect; inconclusive = small, poorly fitted or top-dose-only effect; inactive = no such curve, though single readings can be large or run the other way.
assay: S16 Schwann cell PMP22 intronic element firefly luciferase assay (AID 624032); details: S16 rat Schwann cells, PMP22 element FLuc, 24 h; series mostly up to 57.5 µM; activity change, negative = inhibition: at the top concentration; also: nearly all actives have a fitted effect of over 30% in size
From the text: Charcot-Marie-Tooth-Association [CMTA]
National Center for Advancing Translational Sciences [NCATS]
Charcot-Marie-Tooth (CMT) disease was first characterized by Jean-Martin Charcot and Pierre Marie in France and, independently, by Howard Henry Tooth in England in 1886. CMT is one of the most common inherited neurological diseases, affecting approximately 1 in 2,500 Americans. […] The most prevalent type of CMT is known as CMT1A and caused by a duplication of the PMP22 gene which leads to over-expression of this protein. PMP22 is a glycosylated intrinsic membrane protein accounting for 2-5% of the myelin protein content, and its over-expression results in demyelination and subsequently axonal loss.
A pair of cellular transcription-based assays was developed in the S16 rat Schwann cell lines (Hai, M., et al., 2002) stably transfected with orthogonal reporters - firefly luciferase (Fluc) and beta-lactamase (beta-Lac) - whose expression is driven by an intronic regulatory element of the PMP22 gene (Jones, E.A., et al., 2011) to recapitulate endogenous expression of PMP22. The current assay employs Fluc to report on PMP22 expression. A comprehensive library of approved drugs, the NCGC Pharmaceutical Collection (Huang, R., et al., 2011), was screened in the cross-validating platform of the orthogonal reporter assays to identify drug modulators inhibitory towards PMP22 expression.
A set of counter-screens was devised to address non-specific activity of the library. An ATP-dependent CellTiter-Glo assay (developed by Promega Corp) was utilized to control cell viability. In addition, biochemical Fluc enzyme assay was performed to assess direct inhibition of the Fluc enzymatic activity.
Hai, M., Muja, N., DeVries, G.H., Quarles, R.H. and Patel, P.I. Comparative analysis of Schwann cell lines as model systems for myelin gene transcription studies. J Neurosci Res, 2002. 69(4): pp 497-508
Huang, R., Southall, N., Wang, Y., Yasgar A., Shinn P., Jadhav, A. , Nguyen, D.-T. and Austin, C.P., The NCGC pharmaceutical collection: a comprehensive resource of clinically approved drugs enabling repurposing and chemical genomics. Sci Transl Med, 2011. 3(80): p. 80ps16.
S16 Schwann cell PMP22 intronic element firefly luciferase assay
The FLuc-expressing S16 cells were seeded in white solid 1536-well plates at between 500-750 cells/4uL in DMEM medium containing 10% FBS, w/o phenol red. After overnight incubation at 37 degree Celsius/5% C02, 23 nL of compounds or DMSO were delivered to each well using a pin tool, followed by 24h-incubation at 37 degree Celsius/5% C02. Then 4 uL ONE-Glo luminescent substrate mix (Promega) was added to each well. Luminescence was measured on a ViewLux plate reader (Perkin Elmer). The % activity was determined by normalizing to the average readings of PTC124 (a positive control) - treated cells relative to DMSO-treated cells (0% Activity). The concentration-effect curves were then classified based on curve quality (r2), response magnitude and degree of measured activity.
Potency is read from the fitted curve at half-maximal effect.

SMILES | activity change, negative = inhibition | Potency
O=C(O)CN1C(=O)c2cccc3cccc(c23)C1=O | -28% | 
CC1(C)OC(=O)NC1=O | 25.4% | 
Nc1ccc(S(=O)(=O)Nc2ccc(Cl)nn2)cc1 | 3.75% [at 25.7 µM] | 
CCCCOC(=O)c1ccc(O)cc1 | 64.3% | 
CCN(CC)CCNC(=O)c1cc(Cl)c(N)cc1OC | 15.7% | 
O=C(O)CC(O)C(=O)O (stereo not given) | 25% | 
C=Cc1c(C)c2cc3[nH]c(cc4nc(cc5nc(cc1[nH]2)C(C)=C5CCC(=O)O)C(CCC(=O)O)=C4C)c(C)c3C=C |  | 12.8 µM (active)
N[C@@H](CSCCCO)C(=O)O | -19.3% | 
C[C@@H]1CN(c2c(F)c(F)c3c(=O)c(C(=O)O)cn(C4CC4)c3c2F)C[C@H](C)N1 | 17.4% | 
c1ccc(CN(CC2=NCCN2)c2ccccc2)cc1 | -9.13% | 
CCCCc1ncc(/C=C(\Cc2cccs2)C(=O)O)n1Cc1ccc(C(=O)O)cc1 | 13.4% | 
O=C(O)[C@@H]1CSCN1 | -15.9% | 
CCN(CC)CCNC(C(=O)OCCC(C)C)c1ccccc1 (stereo not given) | 20% | 
CCCCOc1cc(C(=O)OCCN(CC)CC)ccc1N | -18.9% [at 25.7 µM] | 
NCCNCCNCCN | -27.2% | 
Nc1ccc(S(=O)(=O)Nc2ccccc2)cc1 | -39.5% | 
COc1ccccc1O | -18.5% | 
CC(C)c1c(C(=O)Nc2ccccc2)c(-c2ccccc2)c(-c2ccc(F)cc2)n1CC[C@@H](O)C[C@@H](O)CC(=O)O | -10.2% | 
Cc1cc(CC(=O)O)n(C)c1C(=O)c1ccc(Cl)cc1 |  | inactive
NS(=O)(=O)c1cc2c(cc1Cl)NC(CSCc1ccccc1)=NS2(=O)=O | 12.5% [at 25.7 µM] | 

SMILES | activity change, negative = inhibition | Potency
CC[C@@]1(c2ccccc2)NC(=O)N(C)C1=O | 10.4% | 
Cn1c(=O)c2c(ncn2CC2OCCO2)n(C)c1=O | -17.1% | 
Cc1cccc(C)c1NC(=O)CN(CC(=O)O)CC(=O)O | -25.9% | 
O=C1NS(=O)(=O)c2ccccc21 | 12.4% | 
CCOC(=O)[C@H](CCc1ccccc1)N[C@@H](C)C(=O)N1C(=O)N(C)C[C@H]1C(=O)O | -1.27% | 
Cc1cc(N)c2ccccc2[n+]1CCCCCCCCCC[n+]1c(C)cc(N)c2ccccc21 |  | 3.46 µM (active)
[Cl][In]([Cl])[Cl] | 2.18% | 
O=C(CCCN1CCN(c2ccccn2)CC1)c1ccc(F)cc1 | 22.8% | 
CN(C)CCN(Cc1ccccc1)c1ccccn1 | -1.13% | 
O=c1cc[nH]c(=O)[nH]1 | -0.348% | 
COc1ccc2[nH]c(S(=O)Cc3ncc(C)c(OC)c3C)nc2n1 (stereo not given) | 30.2% | 
C[C@H](N)[C@H](O)c1cccc(O)c1 | -13.9% [at 25.7 µM] | 
C[C@H]1O[C@@H](n2cc(F)c(=O)[nH]c2=O)[C@H](O)[C@@H]1O | -0.641% | 
CCCCN1CCCC[C@H]1C(=O)Nc1c(C)cccc1C | -3.7% | 
Oc1cccc(O)c1 | 7.05% | 
C[C@](N)(Cc1ccc(O)cc1)C(=O)O | 5.56% | 
CCCCCCCCCCCCCCCC(=O)NCCO | -13.4% | 
Cc1ncc(COP(=O)(O)O)c(C=O)c1O | -8.06% | 
CC12CCC(CC1)C(C)(C)O2 | 20.7% | 
NC1CCN(c2cccc(Cl)n2)CC1 | 23.3% | 

From PubChem BioAssay (NCATS)
